Screening results deposited in PubChem by National Center for Advancing Translational Sciences (NCATS).
IL-1B inflam inh – qHTS for Inhibitors of Inflammasome Signaling: IL-1-beta AlphaLISA Primary Screen. THP-1 LPS/ATP IL-1B secretion, AlphaLISA, 16 h; hits give low values. activity change, % at 57.5 µM. 360,000 tested, 4.7% active. AID 743279, 2014; in the data active = activity change below about -50%; inconclusive = mostly about -30% to -49%
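THP-1 cells pretreated 1 hr with compounds (up to 57.5 uM final), then stimulated with LPS (250 ng/mL final) plus ATP (1.25 mM final); secreted IL-1B measured by AlphaLISA after 16 hr, decreased signal indicating inhibition.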
RORgamma inh – qHTS for inhibitors of ROR gamma transcriptional activity; Nuclear receptor ROR-gamma (Mus musculus), P51450; Drosophila S2 Gal4-RORgamma UAS-luciferase reporter, 20 h; Potency, µM (series often up to 53.6 µM), for the others: at the top dose activity change, negative = inhibition, usual class: inhibitors; 310,000 tested, 5.4% active; AID 2551, 2010; also: potency is read from the fitted curve at half-maximal effect; nearly all actives have a fitted effect of over 60% in size
Target sequence (P51450 whole entry, looked up, the tested form may be a part): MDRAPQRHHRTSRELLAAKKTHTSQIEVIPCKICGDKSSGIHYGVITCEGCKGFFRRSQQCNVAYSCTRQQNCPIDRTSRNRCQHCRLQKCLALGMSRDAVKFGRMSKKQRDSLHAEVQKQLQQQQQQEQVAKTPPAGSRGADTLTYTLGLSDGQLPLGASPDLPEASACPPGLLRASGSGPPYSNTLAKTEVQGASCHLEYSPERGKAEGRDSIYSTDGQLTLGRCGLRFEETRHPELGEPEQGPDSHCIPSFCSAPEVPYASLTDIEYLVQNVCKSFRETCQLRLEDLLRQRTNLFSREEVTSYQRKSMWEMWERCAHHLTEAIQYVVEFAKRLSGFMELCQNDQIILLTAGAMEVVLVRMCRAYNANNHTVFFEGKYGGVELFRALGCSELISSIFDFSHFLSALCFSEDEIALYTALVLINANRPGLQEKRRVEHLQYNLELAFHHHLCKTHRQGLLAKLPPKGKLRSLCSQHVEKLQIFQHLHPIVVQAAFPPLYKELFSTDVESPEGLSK
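Compounds are pin-transferred onto Drosophila Schneider cells expressing a copper-inducible Gal4–ROR gamma transactivation domain fusion. After 1 hr, copper sulfate is added to 700 uM final; luciferase is read 20 hr later.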
TDP1 cell CPT – qHTS for Inhibitors of human tyrosyl-DNA phosphodiesterase 1 (TDP1): qHTS in cells in presence of CPT; 420,000 tested, 12% active; Potency, µM (doses to about 46.2 µM), for the others: top-dose activity change, negative = growth inhibition, hits mostly inhibitors; AID 686979, 2013; chicken DT40 Tdp1-/-;hTDP1 cells + 20 nM CPT, ATP luminescence, 48 h; also: potency is read from the fitted curve at half-maximal effect; nearly all actives have a fitted effect of over 55% in size
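Chicken DT40 Tdp1-/- cells complemented with human TDP1, 400 cells/well, exposed to compounds plus 20 nM camptothecin for at least 48 h at 37 C; viability read as ATP content by CellTiter-Glo luminescence.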
Gal4-VP16 FLuc – VP16 counterscreen qHTS for inhibitors of ROR gamma transcriptional activity; 310,000 tested, 3.5% active; Drosophila S2 Gal4-VP16 UAS-luciferase, luminescence, 20 h; Potency, µM (top dose mostly 53.6 µM), without a hit: at the highest dose activity, negative = inhibition, most hits filed as inhibitors;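 also: Gal4-VP16 expression switched on by copper sulfate through the metallothionein promoter; potency is read from the fitted curve at half-maximal effect; nearly all actives have a fitted effect of over 50% in size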
LDHA inh – qHTS assay for inhibitors of human lactate dehydrogenase. activity change, % (values are at about 110 or 230 µM). AID 1347041, 2019. L-lactate dehydrogenase A chain (Homo sapiens), P00338. 480,000 tested, 0.15% active. purified LDHA, NADH/diaphorase-resazurin fluorescence; hits give low values; in the data active = activity change below about -30%; inconclusive = mostly about -25% to -30%;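 also: plate controls were DMSO wells for no effect and wells without enzyme for full effect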
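Human LDH5 (2 nM) was incubated with 0.06 mM NADH and 0.2 mM pyruvate for 5 min at room temperature in Tris pH 7.4. Remaining NADH was coupled through diaphorase/resazurin, and resorufin fluorescence was read at 0 and 20 min.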
TDP1 cell noCPT – qHTS for Inhibitors of human tyrosyl-DNA phosphodiesterase 1 (TDP1): qHTS in cells in absence of CPT; DT40 Tdp1-/- hTDP1 cells, no CPT, ATP luminescence, 48 h; Potency, µM (top dose mostly 46.2 µM), for inactives: top-dose activity change, negative = growth inhibition, actives largely listed as inhibitors; 420,000 tested, 15% active; AID 686978, 2013; also: potency is read from the fitted curve at half-maximal effect; nearly all actives have a fitted effect of over 55% in size
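No-CPT arm: Tdp1-/-;hTDP1 DT40 cells (400/well) plus compounds, incubated ≥48 hr at 37 °C. Readout CellTiter-Glo luminescence.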
Starred values were filed as active, the others as inactive; u = inconclusive; x = no result given; [ ] = remark or other dose. This is a sample that favours compounds with a hit; in the whole collection about 18% have one here. Unless noted, calls follow the shape of the dose curve; as a rule, active = well fitted curve in the direction sought with a large enough effect; inconclusive = small, poorly fitted or top-dose-only effect, or another doubt; inactive = no such curve, though single readings can be large; an effect the other way counts as inactive or inconclusive. Unless noted, % is scaled to controls: 0 for no effect and ±100 for the full control effect.

SMILES	IL-1B inflam inh	RORgamma inh	TDP1 cell CPT	Gal4-VP16 FLuc	LDHA inh	TDP1 cell noCPT
COc1ccc(CCNC(=O)Cc2c(C)c3ccc(O)cc3oc2=O)cc1OC	x	x	x	x	-1.1	x
Nc1nc(CN2CCOCC2)cs1	9.5	-4.2%	u	-5.4%	10.9	29.1µM*
Cc1ccc(-c2c(C(=O)N3CCN(c4cccc(C)c4)C(C)C3)oc(=O)c3ccccc23)cc1 (stereo unspecified)	x	x	14.6µM*	x	-12.9	u
O=C(Nc1ccc(F)cc1)C(Sc1cccc[n+]1[O-])c1ccccc1 (stereo unspecified)	x	x	x	x	-1.0	x
O=C(Nc1cccc(-c2nnnn2C2CC2)c1)C1CCCC1	x	x	x	x	1.4	x
Cc1cccc(-c2cc(Nc3ccc(C(=O)N(C)Cc4ccccc4)cc3)ncn2)c1	x	x	x	x	-4.1	x
CCSC1=N/C(=C\c2c(C)cc(C)cc2C)C(=O)S1	x	x	x	x	2.1	x
Brc1ccc(CSc2nnc(-c3ccccn3)n2Cc2ccco2)cc1	0.0	u	14.6µM*	u	2.3	8.2µM*
Cc1c(C(=O)NCC(c2ccc(Cl)cc2)N2CCOCC2)oc2ccccc12 (stereo unspecified)	x	x	16.4µM*	x	1.0	23.1µM*
OC(COc1ccccc1)CN1CCC(Cc2ccccc2)CC1 (stereo unspecified)	-72.0*	-8.8%	4.6%	-0.6%	-1.5	-16.8%
CN(Cc1ccccc1Cl)C(=O)Cn1c(=O)c2c(ncn2C)n(C)c1=O	x	x	x	x	-4.6	x
Cc1ccc(C)c(N2CCN(CCCNC(=O)Cn3cc4c(n3)CCC(C)C4)CC2)c1 (stereo unspecified)	0.0	-31.9%	16.4µM*	0.5%	-4.5	14.6µM*
Cc1cccc(NC(=O)COc2ncnc3ccc(Br)cc23)c1	x	x	x	x	10.5	x
C=CCN1C(=O)/C(=N/n2cnnc2)c2ccccc21	58.1	1.0%	5.8µM*	2.1%	-1.4	4.61µM*
CCOc1ccc(NS(=O)(=O)c2ccc(NC(=S)NC(=O)C(C)C)cc2)cc1	12.4	-23.0%	20.6µM*	4.3%	2.0	u
CCOc1ccc2nc(N(CCN(C)C)C(=O)/C=C/c3cccs3)sc2c1	-71.3*	-3.1%	u	-14.9%	-0.1	23.1µM*
Cc1ccc(-c2nnn(CC(=O)N(c3cccc(F)c3)C(C(=O)NC3CCCC3)c3ccco3)n2)o1 (stereo unspecified)	2.4	2.2%	20.6µM*	-0.2%	-3.1	16.4µM*
Cc1ccc(N(Cc2cccs2)C(=O)C(C)Oc2ccc(Cl)c(C)c2)cc1 (stereo unspecified)	x	x	11.6µM*	x	9.1	9.2µM*
Cc1cccc2sc(N(Cc3cccnc3)C(=O)c3ccc(Cl)s3)nc12	x	x	x	x	-0.5	x
Cn1c(SCc2ccc(Br)cc2F)nnc1-c1cnccn1	x	x	x	x	-7.3	x
Cc1ccc(NC(=S)N(CCCN2CCC(C)CC2)Cc2ccco2)cc1C	-78.5*	u	u	-10.2%	-2.3	u
CC(=O)Nc1cccc(/C(C)=N/Nc2nc3ccccc3s2)c1	-18.8	u	u	-14.8%	-6.5	u
Oc1ccc(/C=N/n2cnn(Cc3ccccc3Cl)c2=S)c(O)c1	15.8	2.1%[10 µM]	u	0.1%	-14.3	-4.8%
O=C(NCc1ccncc1)c1cc(-c2ccc(Cl)cc2)oc1C(F)(F)F	u	32.4%	u	-5.8%	-3.6	18.4µM*
O=S(Cc1ccc(Cl)cc1)Cc1cccc(F)c1 (stereo unspecified)	x	x	x	x	-16.3	x
